Measurements as given in the supplement of paper PMC10105736.
Values without a mark were called inactive.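 Rule for the calls: active = MAPPIT score above the 99th percentile of random reference set scores in the same batch; inactive = at or below it.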

What was measured:
Experiment in all cases: MAPPIT interaction score (arbitrary units); higher = stronger binary interaction signal, active = hit call of the paper
Nnk = settings: MAPPIT configuration: N-N; pair source set: Curagen_high_conf
Nup50 = settings: MAPPIT configuration: N-N; pair source set: DPIM
Nacalpha = settings: MAPPIT configuration: N-N; pair source set: DPIM
Nup153 = settings: MAPPIT configuration: N-N; pair source set: DPIM
Pen = settings: MAPPIT configuration: N-N; pair source set: Lit-BM-16
Naa30A = settings: MAPPIT configuration: N-N; pair source set: Curagen_high_conf
Mpcp2 = settings: MAPPIT configuration: N-N; pair source set: Lit-BS-16
mod(mdg4) = settings: MAPPIT configuration: N-N; pair source set: Lit-BS-16
Not3 = settings: MAPPIT configuration: N-N; pair source set: Finley_Y2H
Nup107 = settings: MAPPIT configuration: N-C; pair source set: screen_4
dgt6 = settings: pair source set: Lit-BM-16
ND-ACP = settings: MAPPIT configuration: N-N; pair source set: Lit-BS-16
Mzt1 = settings: MAPPIT configuration: N-N; pair source set: RRS
Nedd4 = settings: pair source set: Lit-BM-16
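Note: HEK293T cells with Epo stimulation, STAT-responsive firefly luciferase reporter, fold induction versus unstimulated cells divided by the larger fold induction of two negative controls lacking either bait or prey.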

B1: mei-S332 (protein)
chain: MGSKVEQQYKLLNAELMDQVQKQRLEIGEYRKRVISLEREIMDIREEHVLQNHRQRMENISIVRSLMLSLNVDSDSLAVRQEPAPAAQINRPSGPRRSSREICKDMRRTCALARTTRPISPRRSSSVTSTVSSTSRRSSAEVQSEVVTTRIPEDRRANKPTPPPRRPAELVFDEDDSDDDFDEAVSPVEETQTEQNEENNRLFSIIEENGSEGESTDSSSSCEAIYCDTTFESSPPNAQVTVTPSGRALREVDTNIPVAVSLSRGKETGKGSWLAISVAVEDSPQEPSIQCPRLAVTRPSQSSGIFPDVNGLTPRRSLFNGIGKMAGSTSTPKSFLVEEMPSIRTRSRTAANKKSENTDMSSSFCNNSARPSRSCRPTSLVEPSLKNKLRNGSKGKAKAKK
- MAPPIT interaction score (Nnk): -0.26

B2: Nubp2 (protein)
chain: MLDKVKNVIVVLSGKGGVGKSTVSTQLSLALRKNGFKVGLLDIDLCGPSVPYLLGLEGRDIFQCDDGWVPVYTDESQTLAVMSIGFLLKNREDPVIWRGPKKTMMIRQFLTDVRWDELDYLIIDTPPGTSDEHITVMECLKEVGCHGAIIVTTPQEVALDDVRKEITFCKKTGINILGIVENMSGFVCPHCTSCTNIFSSNGGVSLATYAQVPHLGTLPIDPRVGILAGTTTSVLDELPDSTTAEVLTHIVEKLKTMLVS
- MAPPIT interaction score (Nup50): -0.182

B3: eIF3j (protein)
chain: MADDWESAADSEVVIRPTAAASVNKWEGEDEDEDIKDSWEDEEEKKDEEKPTKTEAPAKPKPNKALKAKLEQQALLEEEAEAKRLANLSPAEKLAEKLRLQKIQEASDLKHAQEAFGVTSTCGGLDAFNPETKEEFKEFGATLSWKVGQFRESEHFPQFVEDLVRSLCVNLSAADIKKVKMNVEILHSEKLKLEKANAKKPAGKGKGKVTLRTENDDIDGYQKYGNDFTEDYDDFM
- MAPPIT interaction score (Nacalpha): 0.261

B4: Nup50 (protein)
chain: MAGKRQATSNLNHENWDLEEEPEERGTFRTATEEELKTRVIKKARRKIAGGSSAAEEDGAEEKTAEPKSVFSGFSGFGKPAASPAAGSPFSFLANVTAPATTSSSEPKKSAFSFGFSSSSSSADRPVSTSICGTASTSSTAPSPLPAKESTSTVDGAKPTTSIFGNISAAKKESSEAKTSSSSTSLTSTMETSEYRESVADLNRSVIKFLQDQMGKSPYCILTPVFKNYDEHLKDLQDEESARTNSTKSKTAQARSQEPVAKVSRASSPPKAATTFTFGKPSAPIGASVSPLAKKPNCTITSGGTTTTTATPLVSFGSTASFTAPVPSSSSIFSLTAKPTGEAKSDDTPKSSIFSFGAKDTTTKKDEPNFSAPKTNGFSFGLKSNNDDKPSTSLFAGFGKAPGGAGDGAKGFSFTNSATPFSLGNIHPPAAAAAPAEEEKEEDTPPKVEFKQVVEDDAIYSKRCKVFIKKDKDFGDRGVGTLYLKPVKDSEKIQLLVRADTNLGNILVNLILSKGIPCQRMGKNNVLMVCVPTPEDSKATSLLLRVKTGDEADDLLEKIKEHIK
- MAPPIT interaction score (Nup153): 0.802
- MAPPIT interaction score (Pen): 3.66 (active)

B5: Naa35 (protein)
chain: MYPSTLPAEADPSTMNGSSVAEPPDFQAATAAAAAAARASSLEQDEWSVGECGFLDPDVQRTMRSGSAAEDITQYPMHGWVDVTKEFHDACAELQPGELAQDMLFGLFEAMSAIEIMDPKMDVGMGFDKQDLPPPSFEAAIATGAIKLDDLTPSELIGIYDALFSCLVSWLEGNSMDQVLFTCLYLHAPAQIKDKALRVFCTAVRNLIVVIKKIIAVAAVNEEEDFQLYGNSALLAAEKAQPATVYSSLKDVEDELIRKCKKLTSTEDWMAVVHRLRFMRHLFQVIYHVEQMASNDTVDDKVDIYKILLVASEMLPGIRNTLDRGTQPEKGSDAPNPMGFSPRIHDRSQPPAFPRSIKIRDRPSSYQFLEEMISRFKYACKVTKYKDYYSALNFFIEYSKKSGQCILSRSVLQTLFSANMRMAHGKLPMKQFLRHSVQVFNSPPVLNAKHPVAADPKVQQHLENFFRYCINMNTFTQFIRICGFNRARQRDKLARLIENFDTIQVDAARLDSMMNQLANERAMEGNEPMATALKHSTHFSTWVLYNCFRAMLIFLMSGFELELYAVHEFLYIYWYPYEFLIGFLVSALTRTENILLAQEEYAEHQSKTQSGGSGAAKNRKAAKPKKNKKTQRPYRAEIVFYHALLSLCGGMYKAMGALTKDGRVRLPLSKFDNEEIRYNRRFLPFATLTSPPPVSYAEFKNVREHMMRHSVEDLYTYAAKHFDQARNVLESIQNPDQEMLDLLQIARTNFVVMNVLARGHQKEVKRQPEFDFSKHSYFPIIKLK
- MAPPIT interaction score (Naa30A): 3.72 (active)

B6: 4E-T (protein)
chain: MDTSKISARYSKVDLLALRYEGKSRQRPQCSTRLELQTLGFWKINLNTAALTVSSAYSNQNKNRLSPEADNSSLICSNSSSISSRRAMRNRERANNYYQRFVPTDSLLISGEDKDKDALSHGQPYKLNIIDHRSISSSHLMPAFAKRRFVISKGSNSEESNEGINTCASKGKAASSPSRKGSELDTAETCLNFVQPDHDQCMSSSPTFSTSRQERRIGSGRLLPRSDNWDYKNEKTVEASIENEKETSPNGSGSTSSLNQHNQSQHRSRTFSGRLVERVPEVTDRRFQYDSKKSFDRQGINNRRISGKEPFSTQSRSKRGNSYLIHEEPEWFSAGPKSQLETIDLHGFEDLEKNEERSVTEDKNNQIQQLDKNLDAQASKDEASMRNSNDSLNFREVIPSDEKKHTDENVVTSIQNSTDLGHPNKNKPIQMQPSQNPESEFNFDAFLNMHPLDNSVLSNDETGKSDSKGTSRFSRWFRQKEAANNNEFPGFRESHAQEKRGIPSVKDLEAQMIKVDMRTDLINPIAGSLCQTVQMEKPIARDTEAFKKLLQQLGSQARQHHPCNDDCRTINLSNIANHVHLESKLHQKINDGHLQQPELSVNVPTMPTSSHVFLQKRLEIQHLIQRLHCGDVSHDFLEKELDNPSTPAATKDVIATVLNEYSHSKRNPVVTGDPNIFTQQSFLQPQSVHQHYSQELHSQNTANHTINQLISHGNSPTPLAFTPTSVLRKMTADKDTQSPSTYCQNPQYHVHQQNAKQVGTRENVLEPQLTATMAVQPRMILGGGNFAIGQNNQHLSPNMSQSRNQQVLKWTSGNMQMVHGKTFGRPILKGGLNSMPHSNSALPFTAHKIEMQPIHQPHLQQQQHRFKAVQSVESNLNTESVHQNITSPVGWHQLYMQHQQQHHHTRQQLSQRVIYGEMHRQSNPQMSPPVPGFSDSSDSGNVIKANSLTSPSYQRDERISSPTNQLAQWFSPELLAKASAGKLPLLNVNQALSLEEFERSIQHSSGVVHN
- MAPPIT interaction score (Mpcp2): 0.135
- MAPPIT interaction score (mod(mdg4)): -0.246

B7: Rga (protein)
chain: MANLNFQQPPRSIANAALAGRTTGGFGGSSLAGHVTPTSGMFQTDFANSYPGTANYGQAPQQQQQQQQQPQLSPNRNAQLSVGGPAISSGNRNANLFGQRQFVERRAMQGLGSGPMSNMGNFMQTGRGGYGTGGGGGGPLNNFHVFGGGGGSDTSTPALLDPTEFPSLTNARGQNDQTLPQSNPLQPPGSKPYGNFFTSFGMVKQPTSEQSEFTMSNEDFPALPGTQNSDGTTNAVGSVAGTGGSGGASTENHLDGTEKPMNSIVVSGSASGSSGSNVGVVGGNGLGAVGSGIGGLAVGGGGGAGSSGGGGVGGNAASGVVGGSHVGLVGSNSGIGGVNSVPNSNAMMGVGGGLGSGSGSSGSGAGGEHLNDNSSNDKLVKSGVQTSPDGKVTNIPATMVNNQFGMVGLLTFIRAAETDPNLVTLSLGTDLTGLGLNLNSQESLHTTFAGPFVAQPCRAQDVEFNVPPEYLINFAIRDKLTAPVLKKLQEDLLFFLFYTNIGDMMQLMAAAELHSREWRYHVEEKIWITRIPGIDQYEKNGTKERGTFYYFDAQSWKRLSKVFQIDPEKLDKCPNISAFMNGQSV
- MAPPIT interaction score (Not3): 0.172

B8: dgt4 (protein)
chain: METPPTPTTTTPPSLTTEGTMDDIQYLLHLEAMRRFQEDSRNVKRQVEEQVRIWLDAKCEYQRDFGRLARLLKCGALQAAVDAHRVSDVNQVDQAAKDIASLRSKLGSDLRPAILDSNDVKQCLEHLNTTHKPRLNLCRQQREFAQNQEALRSLRTAVDGLENGMEMGMIQAMDRLVEDLLPPRETNN
- MAPPIT interaction score (Nup107): 1.57
- MAPPIT interaction score (dgt6; MAPPIT configuration: N-C): 1.64
- MAPPIT interaction score (dgt6; MAPPIT configuration: N-N): 4.36 (active)

B9: DENR (protein)
chain: MTNEDVGTNSVADRLQLGPREGVTYPIQMKYCGHCTMPIEYCEYYPEYEKCKEWLELHMPDDFERLKIEEEAAAADGTDDDKKRQKRGGKGLLRVKKKEDVPKRICVSRAARGKKKSVTVVTGLSTFDIDLKVAAKFFGTKFACGSSVTGDDEIVIQGDVKDDLFDVIPEKWAEIDEDVIEDLGDQKRT
- MAPPIT interaction score (ND-ACP): 1.72

B10: Ror (protein)
chain: MNKYSAFIVCISLVLLFTKKDVGSHNVDSRIYGFQQSSGICHIYNGTICRDVLSNAHVFVSPNLTMNDLEERLKAAYGVIKESKDMNANCRMYALPSLCFSSMPICRTPERTNLLYFANVATNAKQLKNVSIRRKRTKSKDIKNISIFKKKSTIYEDVFSTDISSKYPPTRESENLKRICREECELLENELCQKEYAIAKRHPVIGMVGVEDCQKLPQHKDCLSLGITIEVDKTENCYWEDGSTYRGVANVSASGKPCLRWSWLMKEISDFPELIGQNYCRNPGSVENSPWCFVDSSRERIIELCDIPKCADKIWIAIVGTTAAIILIFIIIFAIILFKRRTIMHYGMRNIHNINTPSADKNIYGNSQLNNAQDAGRGNLGNLSDHVALNSKLIERNTLLRINHFTLQDVEFLEELGEGAFGKVYKGQLLQPNKTTITVAIKALKENASVKTQQDFKREIELISDLKHQNIVCILGVVLNKEPYCMLFEYMANGDLHEFLISNSPTEGKSLSQLEFLQIALQISEGMQYLSAHHYVHRDLAARNCLVNEGLVVKISDFGLSRDIYSSDYYRVQSKSLLPVRWMPSESILYGKFTTESDVWSFGVVLWEIYSYGMQPYYGFSNQEVINLIRSRQLLSAPENCPTAVYSLMIECWHEQSVKRPTFTDISNRLKTWHEGHFKASNPEM
- MAPPIT interaction score (Mzt1): -0.491

B11: comm (protein)
chain: MISTTDYPTVETTTTAEELYAEYISAPASSMSPAAIAEHLQQNQITFEIPSAHDLRHIDALNSFNALLQRIGNAAVSYDPAPPSGWSPDGSISTEQLSKSVVLDLADLRDRSEESGESSWWSQIFGDADMHVIINYLWIGVVSSLVILSLVFILFSCYFYRKFRTWKKCNKDIRAQIHAASDSYSSHLVGCDASRLLLHQQMQHPHHRSSEAGFYQIESPPCYTIATGLPSYDEALHHQPRHFAYGMKFVYPSLAAVHHHHHCISNWEKQEPLNKLQKCKLSAAAAVEEDKADSSSSTSASASPSSSESSNLATATPAICINMPSGRQDEEVDNSDSDSAIAVAVAVAQSLQPAAPADDDCASLVVVVAA
- MAPPIT interaction score (Nedd4; MAPPIT configuration: N-C): 1.86
- MAPPIT interaction score (Nedd4; MAPPIT configuration: N-N): -0.264
